Measurements: article PMC7862700, “An all-to-all approach to the identification of sequence-specific readers for epigenetic DNA modifications on cytosine”

Experiments:
Assay in all cases: DAPPL (digital affinity profiling via proximity ligation, sequencing); 10 mM Tris-HCl pH 7.5, 50 mM NaCl, 1 mM DTT, 4% glycerol, room temperature, 30 min; GST-TFs on glutathione beads, 16-mer random dsDNA library, 0.1% formaldehyde crosslink after washing; high values mean tight binding
Conditions in all cases: protein: recombinant; tags: N-terminal GST; dsDNA, one strand shown
[1] = target: T1, ERF (Homo sapiens, UniProt P50548 1-548)
T1 sequence: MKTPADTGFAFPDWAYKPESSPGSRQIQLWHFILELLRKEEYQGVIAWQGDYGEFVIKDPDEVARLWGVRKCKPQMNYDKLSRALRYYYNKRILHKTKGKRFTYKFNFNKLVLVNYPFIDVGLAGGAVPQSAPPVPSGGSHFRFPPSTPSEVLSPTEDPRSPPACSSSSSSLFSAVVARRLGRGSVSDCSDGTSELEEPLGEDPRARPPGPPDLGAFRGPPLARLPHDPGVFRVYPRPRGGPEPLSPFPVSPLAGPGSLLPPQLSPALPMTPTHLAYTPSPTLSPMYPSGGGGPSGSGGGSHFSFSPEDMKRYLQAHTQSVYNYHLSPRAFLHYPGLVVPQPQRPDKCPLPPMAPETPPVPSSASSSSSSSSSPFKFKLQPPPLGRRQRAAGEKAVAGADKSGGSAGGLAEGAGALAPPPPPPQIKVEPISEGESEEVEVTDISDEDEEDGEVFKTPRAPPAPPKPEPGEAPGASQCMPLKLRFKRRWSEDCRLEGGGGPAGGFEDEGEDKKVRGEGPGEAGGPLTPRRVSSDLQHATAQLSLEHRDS
Procedure, shortened: (§1)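 Binding signal is each hexamer's read frequency for a factor divided by its frequency in the tag-only sample. The factors were GST-fused human transcription factors from yeast, captured on glutathione beads, DNA-barcoded and pooled with that sample. Pools were incubated with 200 nmole of a random double-stranded 16-mer DNA library in Tris/NaCl/DTT/glycerol buffer at room temperature for 30 min, then washed, crosslinked with 0.1% formaldehyde, proximity-ligated with BsaI/T4 ligase (1 h, 37 °C), PCR-amplified and sequenced on an Illumina NextSeq500.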

[2] = target: T2, ETV3L (Homo sapiens, UniProt Q6ZN32 1-361)
T2 sequence: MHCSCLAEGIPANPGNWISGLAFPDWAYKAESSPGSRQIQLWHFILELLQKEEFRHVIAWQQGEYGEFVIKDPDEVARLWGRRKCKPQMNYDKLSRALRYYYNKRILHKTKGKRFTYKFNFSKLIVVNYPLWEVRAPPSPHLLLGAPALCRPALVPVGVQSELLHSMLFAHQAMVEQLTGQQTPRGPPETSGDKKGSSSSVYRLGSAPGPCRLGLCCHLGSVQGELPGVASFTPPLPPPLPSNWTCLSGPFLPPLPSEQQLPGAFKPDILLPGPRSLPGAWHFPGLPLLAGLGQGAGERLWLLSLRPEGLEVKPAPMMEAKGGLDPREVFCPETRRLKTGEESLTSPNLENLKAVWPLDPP
Procedure, shortened: as §1

[3] = target: T3, ETS2 (Homo sapiens, UniProt P15036 1-469)
T3 sequence: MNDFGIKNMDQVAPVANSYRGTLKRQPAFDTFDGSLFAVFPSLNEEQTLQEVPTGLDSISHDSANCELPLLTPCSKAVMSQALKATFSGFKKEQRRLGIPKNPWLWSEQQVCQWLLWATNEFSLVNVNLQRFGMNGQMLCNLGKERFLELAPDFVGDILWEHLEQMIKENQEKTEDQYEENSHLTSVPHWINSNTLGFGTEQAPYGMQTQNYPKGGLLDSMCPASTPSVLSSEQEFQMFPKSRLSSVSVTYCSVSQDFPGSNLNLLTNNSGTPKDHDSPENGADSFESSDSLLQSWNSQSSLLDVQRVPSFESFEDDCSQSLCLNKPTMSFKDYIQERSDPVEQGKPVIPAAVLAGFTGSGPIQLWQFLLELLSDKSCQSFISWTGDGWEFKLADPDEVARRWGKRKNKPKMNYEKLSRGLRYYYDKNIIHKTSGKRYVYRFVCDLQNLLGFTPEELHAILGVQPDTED
Procedure, shortened: as §1

[4] = target: T4, SPDEF (Homo sapiens, UniProt O95238 1-335)
T4 sequence: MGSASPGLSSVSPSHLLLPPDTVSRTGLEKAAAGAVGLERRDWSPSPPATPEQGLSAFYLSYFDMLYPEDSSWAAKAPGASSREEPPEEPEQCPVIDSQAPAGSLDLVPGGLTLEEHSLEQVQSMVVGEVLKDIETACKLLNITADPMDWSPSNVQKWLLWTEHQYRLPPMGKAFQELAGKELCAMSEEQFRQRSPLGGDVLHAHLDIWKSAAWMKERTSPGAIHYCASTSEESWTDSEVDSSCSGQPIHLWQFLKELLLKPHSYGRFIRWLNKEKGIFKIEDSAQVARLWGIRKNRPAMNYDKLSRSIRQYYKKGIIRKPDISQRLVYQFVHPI
Procedure, shortened: as §1

[5] = target: T5, ETV7 (Homo sapiens, UniProt Q9Y603 1-341)
T5 sequence: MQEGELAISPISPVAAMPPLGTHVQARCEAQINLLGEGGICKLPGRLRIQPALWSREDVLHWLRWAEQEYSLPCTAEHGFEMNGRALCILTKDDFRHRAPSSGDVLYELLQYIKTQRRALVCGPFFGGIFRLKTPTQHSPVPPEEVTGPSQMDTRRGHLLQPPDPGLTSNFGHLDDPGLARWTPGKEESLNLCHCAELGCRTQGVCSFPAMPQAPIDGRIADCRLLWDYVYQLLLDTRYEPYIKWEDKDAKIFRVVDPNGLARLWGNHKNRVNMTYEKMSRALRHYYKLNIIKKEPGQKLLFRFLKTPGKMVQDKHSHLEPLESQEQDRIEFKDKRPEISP
Procedure, shortened: as §1

[6] = target: T6, ELF5 (Homo sapiens, UniProt Q9UKW6-2 1-255)
T6 sequence: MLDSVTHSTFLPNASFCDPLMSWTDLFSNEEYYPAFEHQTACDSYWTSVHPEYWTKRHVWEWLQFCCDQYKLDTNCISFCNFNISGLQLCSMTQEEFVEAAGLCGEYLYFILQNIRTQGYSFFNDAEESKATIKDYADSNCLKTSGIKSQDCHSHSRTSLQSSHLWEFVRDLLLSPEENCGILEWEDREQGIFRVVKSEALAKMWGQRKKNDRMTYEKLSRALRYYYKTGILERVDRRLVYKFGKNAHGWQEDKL
Procedure, shortened: as §1

[7] = target: T7, ETV3 (Homo sapiens, UniProt P41162-2 1-143)
T7 sequence: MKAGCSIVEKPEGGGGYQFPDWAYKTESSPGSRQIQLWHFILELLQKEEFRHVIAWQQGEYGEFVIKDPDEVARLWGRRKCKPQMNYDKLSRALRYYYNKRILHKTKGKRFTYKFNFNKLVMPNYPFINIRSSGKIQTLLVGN
Procedure, shortened: as §1

[8] = target: ETV6 (Homo sapiens, UniProt P41212 1-452)
Procedure, shortened: as §1

ETV6, sequence (P41212 whole entry): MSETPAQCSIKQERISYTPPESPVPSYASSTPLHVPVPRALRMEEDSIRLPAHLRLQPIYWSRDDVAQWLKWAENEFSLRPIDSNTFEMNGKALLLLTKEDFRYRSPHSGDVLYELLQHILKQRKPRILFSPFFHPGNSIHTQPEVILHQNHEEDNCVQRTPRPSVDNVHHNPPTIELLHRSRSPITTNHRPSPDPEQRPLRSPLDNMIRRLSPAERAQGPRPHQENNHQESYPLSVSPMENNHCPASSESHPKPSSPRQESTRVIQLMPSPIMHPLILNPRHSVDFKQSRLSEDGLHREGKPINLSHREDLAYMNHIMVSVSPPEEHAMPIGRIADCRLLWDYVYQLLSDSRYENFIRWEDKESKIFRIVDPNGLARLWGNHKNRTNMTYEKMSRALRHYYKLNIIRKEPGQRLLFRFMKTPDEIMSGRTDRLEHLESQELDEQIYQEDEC

## TACCTG
[1]
  binding signal: 1.22 fold enrichment (6-mer frequency, TF over GST control)
[2]
  binding signal: 1.09 fold enrichment (6-mer frequency, TF over GST control)
[3]
  binding signal: 1.15 fold enrichment (6-mer frequency, TF over GST control)
[4]
  binding signal: 1.11 fold enrichment (6-mer frequency, TF over GST control)
[5]
  binding signal: 1.24 fold enrichment (6-mer frequency, TF over GST control)
[6]
  binding signal: 1.21 fold enrichment (6-mer frequency, TF over GST control)
[7]
  binding signal: 1.19 fold enrichment (6-mer frequency, TF over GST control)
[8]
  binding signal: 1.2 fold enrichment (6-mer frequency, TF over GST control)

## CCATCA
[1]
  binding signal: 1.29 fold enrichment (6-mer frequency, TF over GST control)
[2]
  binding signal: 1.19 fold enrichment (6-mer frequency, TF over GST control)
[3]
  binding signal: 1.17 fold enrichment (6-mer frequency, TF over GST control)
[4]
  binding signal: 1.12 fold enrichment (6-mer frequency, TF over GST control)
[5]
  binding signal: 1.25 fold enrichment (6-mer frequency, TF over GST control)
[6]
  binding signal: 1.12 fold enrichment (6-mer frequency, TF over GST control)
[7]
  binding signal: 1.12 fold enrichment (6-mer frequency, TF over GST control)
[8]
  binding signal: 1.05 fold enrichment (6-mer frequency, TF over GST control)

## TTGAGC
[1]
  binding signal: 1.04 fold enrichment (6-mer frequency, TF over GST control)
[2]
  binding signal: 1.06 fold enrichment (6-mer frequency, TF over GST control)
[3]
  binding signal: 1.03 fold enrichment (6-mer frequency, TF over GST control)
[4]
  binding signal: 1.02 fold enrichment (6-mer frequency, TF over GST control)
[5]
  binding signal: 1.1 fold enrichment (6-mer frequency, TF over GST control)
[6]
  binding signal: 1 fold enrichment (6-mer frequency, TF over GST control)
[7]
  binding signal: 1 fold enrichment (6-mer frequency, TF over GST control)
[8]
  binding signal: 1.08 fold enrichment (6-mer frequency, TF over GST control)

## GGTTTG
[1]
  binding signal: 1.26 fold enrichment (6-mer frequency, TF over GST control)
[2]
  binding signal: 1.16 fold enrichment (6-mer frequency, TF over GST control)
[3]
  binding signal: 1.15 fold enrichment (6-mer frequency, TF over GST control)
[4]
  binding signal: 1.06 fold enrichment (6-mer frequency, TF over GST control)
[5]
  binding signal: 1.11 fold enrichment (6-mer frequency, TF over GST control)
[6]
  binding signal: 1.16 fold enrichment (6-mer frequency, TF over GST control)
[7]
  binding signal: 1.25 fold enrichment (6-mer frequency, TF over GST control)
[8]
  binding signal: 1.17 fold enrichment (6-mer frequency, TF over GST control)

## TGTATT
[1]
  binding signal: 1.36 fold enrichment (6-mer frequency, TF over GST control)
[2]
  binding signal: 1.4 fold enrichment (6-mer frequency, TF over GST control)
[3]
  binding signal: 1.4 fold enrichment (6-mer frequency, TF over GST control)
[4]
  binding signal: 1.42 fold enrichment (6-mer frequency, TF over GST control)
[5]
  binding signal: 1.4 fold enrichment (6-mer frequency, TF over GST control)
[6]
  binding signal: 1.26 fold enrichment (6-mer frequency, TF over GST control)
[7]
  binding signal: 1.41 fold enrichment (6-mer frequency, TF over GST control)
[8]
  binding signal: 1.41 fold enrichment (6-mer frequency, TF over GST control)

## TACCCA
[1]
  binding signal: 1.18 fold enrichment (6-mer frequency, TF over GST control)
[2]
  binding signal: 1.06 fold enrichment (6-mer frequency, TF over GST control)
[3]
  binding signal: 1.17 fold enrichment (6-mer frequency, TF over GST control)
[4]
  binding signal: 1.09 fold enrichment (6-mer frequency, TF over GST control)
[5]
  binding signal: 1.07 fold enrichment (6-mer frequency, TF over GST control)
[6]
  binding signal: 1.09 fold enrichment (6-mer frequency, TF over GST control)
[7]
  binding signal: 1.06 fold enrichment (6-mer frequency, TF over GST control)
[8]
  binding signal: 1 fold enrichment (6-mer frequency, TF over GST control)

## CCCTAA
[1]
  binding signal: 1.36 fold enrichment (6-mer frequency, TF over GST control)
[2]
  binding signal: 1.32 fold enrichment (6-mer frequency, TF over GST control)
[3]
  binding signal: 1.15 fold enrichment (6-mer frequency, TF over GST control)
[4]
  binding signal: 1.19 fold enrichment (6-mer frequency, TF over GST control)
[5]
  binding signal: 1.14 fold enrichment (6-mer frequency, TF over GST control)
[6]
  binding signal: 1.19 fold enrichment (6-mer frequency, TF over GST control)
[7]
  binding signal: 1.2 fold enrichment (6-mer frequency, TF over GST control)
[8]
  binding signal: 1.08 fold enrichment (6-mer frequency, TF over GST control)
